Laboratory results published in the supplement of paper PMC9794691.

How the values were obtained:
H1975 [1] = test: area under confluence curve of osimertinib + compound combination regimen (DTP regrowth); compare to osimertinib-only DTP control AUC of the same experiment (AUC (confluence x time, arbitrary)); details: test compound dose 300 nM, DMSO control AUC in same experiment: 20657
Procedure, shortened: (§1)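 Two schedules were compared in EGFR-mutant NSCLC lines. In one, the EGFR inhibitor and a fixed-dose test compound were given together up to the persister stage (10–21 days), followed by drug-free medium. In the other, the inhibitor alone came first and the test compound second. Prism calculated the area under the IncuCyte confluence–time curve, taking the median of triplicates where these were available.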

HCC2279 [2] = test: as above; details: test compound dose 300 nM, DMSO control AUC in same experiment: 40085
Procedure, shortened: as §1

HCC2935 [3] = test: as above; details: test compound dose 300 nM, DMSO control AUC in same experiment: 15413
Procedure, shortened: as §1

HCC4006 [4] = test: as above; details: test compound dose 300 nM, DMSO control AUC in same experiment: 10921
Procedure, shortened: as §1

HCC827 [5] = test: as above; details: test compound dose 300 nM, DMSO control AUC in same experiment: 43928
Procedure, shortened: as §1

II-18 [6] = test: as above; details: test compound dose 300 nM, DMSO control AUC in same experiment: 7080
Procedure, shortened: as §1

H1975 [7] = test: area under confluence curve of compound monotherapy; compare to DMSO control AUC of the same experiment (AUC (confluence x time, arbitrary))
Procedure, shortened: (§2)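 EGFR-mutant adenocarcinoma lines (RPMI 1640, 10% FBS, 37 °C, 5% CO2) were seeded at 20,000–30,000 cells/well in 48-well plates and next day given test compound alone at one dose (highest with <50% parental inhibition, or 1 uM), refreshed after PBS washes every 3–4 days, then drug-free from DTP stage (10–21 days). IncuCyte confluence was tracked until EGFR-inhibitor-only wells regrew. Area under the confluence curve came from Prism (median of triplicates where run), beside same-experiment vehicle AUC.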

HCC2279 [8] = test: as above
Procedure, shortened: as §2

HCC2935 [9] = test: as above
Procedure, shortened: as §2

HCC4006 [10] = test: as above
Procedure, shortened: as §2

HCC827 [11] = test: as above
Procedure, shortened: as §2

II-18 [12] = test: as above
Procedure, shortened: as §2

[13] = dosing schedule: upfront, osimertinib-only DTP control AUC in same experiment: 19044
[14] = 300 nM, DMSO control AUC in same experiment: 40085
[15] = 300 nM, DMSO control AUC in same experiment: 15413
[16] = 300 nM, DMSO control AUC in same experiment: 10921
[17] = 1000 nM, DMSO control AUC in same experiment: 15857
[18] = 1000 nM, DMSO control AUC in same experiment: 14404
[19] = 1000 nM, DMSO control AUC in same experiment: 19215
[20] = 1000 nM, DMSO control AUC in same experiment: 18415
[21] = 1000 nM, DMSO control AUC in same experiment: 21320
[22] = 1000 nM, DMSO control AUC in same experiment: 11834

## O=C(NC[C@H](O)CN1CCc2ccccc2C1)c1ccnc(NC2CCC2)c1 + C=CC(=O)Nc1cc(Nc2nccc(-c3cn(C)c4ccccc34)n2)c(OC)cc1N(C)CCN(C)C [osimertinib]
H1975 [1]; dosing schedule: sequential, osimertinib-only DTP control AUC in same experiment: 15943
  area under confluence curve: 14900
H1975 [1]; dosing schedule: upfront, osimertinib-only DTP control AUC in same experiment: 27804
  area under confluence curve: 25700
HCC2279 [2]; dosing schedule: sequential, osimertinib-only DTP control AUC in same experiment: 15997
  area under confluence curve: 8560
HCC2279 [2]; dosing schedule: upfront, osimertinib-only DTP control AUC in same experiment: 28057
  area under confluence curve: 8330
HCC2935 [3]; dosing schedule: sequential, osimertinib-only DTP control AUC in same experiment: 7139
  area under confluence curve: 8090
HCC2935 [3]; [13]
  area under confluence curve: 16100
HCC4006 [4]; dosing schedule: sequential, osimertinib-only DTP control AUC in same experiment: 14882
  area under confluence curve: 9080
HCC4006 [4]; dosing schedule: upfront, osimertinib-only DTP control AUC in same experiment: 18913
  area under confluence curve: 6670
HCC827 [5]; dosing schedule: sequential, osimertinib-only DTP control AUC in same experiment: 5666
  area under confluence curve: 5240
HCC827 [5]; [13]
  area under confluence curve: 24000
II-18 [6]; dosing schedule: sequential, osimertinib-only DTP control AUC in same experiment: 21122
  area under confluence curve: 18800
II-18 [6]; dosing schedule: upfront, osimertinib-only DTP control AUC in same experiment: 22894
  area under confluence curve: 6900

## O=C(NC[C@H](O)CN1CCc2ccccc2C1)c1ccnc(NC2CCC2)c1
H1975 [7]; 300 nM, DMSO control AUC in same experiment: 20657
  area under confluence curve: 20400
HCC2279 [8]; [14]
  area under confluence curve: 25900
HCC2935 [9]; [15]
  area under confluence curve: 16200
HCC4006 [10]; [16]
  area under confluence curve: 8430
HCC827 [11]; 300 nM, DMSO control AUC in same experiment: 43928
  area under confluence curve: 45500
II-18 [12]; 300 nM, DMSO control AUC in same experiment: 7080
  area under confluence curve: 8360

## COc1nn(C)cc1Nc1nccc(-c2c[nH]c3c(NC(=O)[C@@H](C)N4CCN(C)CC4)cccc23)n1
H1975 [7]; [17]
  area under confluence curve: 17600
HCC2279 [8]; [18]
  area under confluence curve: 15500
HCC2935 [9]; [19]
  area under confluence curve: 20800
HCC4006 [10]; [20]
  area under confluence curve: 18600
HCC827 [11]; [21]
  area under confluence curve: 19500
II-18 [12]; [22]
  area under confluence curve: 5850

## C[C@@H](Oc1cc(-c2cnn(C3CCNCC3)c2)cnc1N)c1c(Cl)ccc(F)c1Cl [Crizotinib]
H1975 [7]; [17]
  area under confluence curve: 9870
HCC2279 [8]; [18]
  area under confluence curve: 13900
HCC2935 [9]; [19]
  area under confluence curve: 19300
HCC4006 [10]; [20]
  area under confluence curve: 16500
HCC827 [11]; [21]
  area under confluence curve: 19500
II-18 [12]; [22]
  area under confluence curve: 6690

## Cn1cnc2c(F)c(Nc3ccc(Br)cc3Cl)c(C(=O)NOCCO)cc21 [Selumetinib]
H1975 [7]; 300 nM, DMSO control AUC in same experiment: 14522
  area under confluence curve: 17100
HCC2279 [8]; [14]
  area under confluence curve: 37400
HCC2935 [9]; [15]
  area under confluence curve: 17800
HCC4006 [10]; [16]
  area under confluence curve: 11800
HCC827 [11]; 300 nM, DMSO control AUC in same experiment: 48895
  area under confluence curve: 45800
II-18 [12]; 300 nM, DMSO control AUC in same experiment: 18482
  area under confluence curve: 15300

## CCn1nc(C2CCN(C(=O)CCO)CC2)nc1-c1cnc(N)c(-c2nnc(C(C)(C)C)o2)n1
H1975 [7]; 1000 nM, DMSO control AUC in same experiment: 20657
  area under confluence curve: 18200
HCC2279 [8]; 1000 nM, DMSO control AUC in same experiment: 9426
  area under confluence curve: 11400
HCC2935 [9]; 1000 nM, DMSO control AUC in same experiment: 13875
  area under confluence curve: 11700
HCC4006 [10]; 1000 nM, DMSO control AUC in same experiment: 16638
  area under confluence curve: 17000
HCC827 [11]; 1000 nM, DMSO control AUC in same experiment: 27404
  area under confluence curve: 27500
II-18 [12]; 1000 nM, DMSO control AUC in same experiment: 18482
  area under confluence curve: 14200
